Source: PubChem
VHR inh abs: inhibitors of human VHR1 phosphatase (DUSP3); recombinant VHR phosphatase, pNPP absorbance; inhibition, % at 13.3 µM; 290,000 tested, 0.52% active; P51452; in the data active = inhibition above about 50%
PrPC surface inh: reduces human prion protein on the cell surface; P04156; cell surface PrPC, TR-FRET read-out; inhibition, % at 13.8 µM; 370,000 tested, 0.43% active; in the data active = inhibition above about 24%; note: 0% = median of the test wells and 100% = reference compound wells
TcdB inh: inhibitors of Clostridioides difficile toxin B glycohydrolase | inhibition, % at 9.99 µM | TcdB glycohydrolase enzymatic assay, plate reader | AID 652162 | 350,000 tested, 0.24% active; in the data active = inhibition above about 10%
Target sequence (P18177 whole entry, looked up): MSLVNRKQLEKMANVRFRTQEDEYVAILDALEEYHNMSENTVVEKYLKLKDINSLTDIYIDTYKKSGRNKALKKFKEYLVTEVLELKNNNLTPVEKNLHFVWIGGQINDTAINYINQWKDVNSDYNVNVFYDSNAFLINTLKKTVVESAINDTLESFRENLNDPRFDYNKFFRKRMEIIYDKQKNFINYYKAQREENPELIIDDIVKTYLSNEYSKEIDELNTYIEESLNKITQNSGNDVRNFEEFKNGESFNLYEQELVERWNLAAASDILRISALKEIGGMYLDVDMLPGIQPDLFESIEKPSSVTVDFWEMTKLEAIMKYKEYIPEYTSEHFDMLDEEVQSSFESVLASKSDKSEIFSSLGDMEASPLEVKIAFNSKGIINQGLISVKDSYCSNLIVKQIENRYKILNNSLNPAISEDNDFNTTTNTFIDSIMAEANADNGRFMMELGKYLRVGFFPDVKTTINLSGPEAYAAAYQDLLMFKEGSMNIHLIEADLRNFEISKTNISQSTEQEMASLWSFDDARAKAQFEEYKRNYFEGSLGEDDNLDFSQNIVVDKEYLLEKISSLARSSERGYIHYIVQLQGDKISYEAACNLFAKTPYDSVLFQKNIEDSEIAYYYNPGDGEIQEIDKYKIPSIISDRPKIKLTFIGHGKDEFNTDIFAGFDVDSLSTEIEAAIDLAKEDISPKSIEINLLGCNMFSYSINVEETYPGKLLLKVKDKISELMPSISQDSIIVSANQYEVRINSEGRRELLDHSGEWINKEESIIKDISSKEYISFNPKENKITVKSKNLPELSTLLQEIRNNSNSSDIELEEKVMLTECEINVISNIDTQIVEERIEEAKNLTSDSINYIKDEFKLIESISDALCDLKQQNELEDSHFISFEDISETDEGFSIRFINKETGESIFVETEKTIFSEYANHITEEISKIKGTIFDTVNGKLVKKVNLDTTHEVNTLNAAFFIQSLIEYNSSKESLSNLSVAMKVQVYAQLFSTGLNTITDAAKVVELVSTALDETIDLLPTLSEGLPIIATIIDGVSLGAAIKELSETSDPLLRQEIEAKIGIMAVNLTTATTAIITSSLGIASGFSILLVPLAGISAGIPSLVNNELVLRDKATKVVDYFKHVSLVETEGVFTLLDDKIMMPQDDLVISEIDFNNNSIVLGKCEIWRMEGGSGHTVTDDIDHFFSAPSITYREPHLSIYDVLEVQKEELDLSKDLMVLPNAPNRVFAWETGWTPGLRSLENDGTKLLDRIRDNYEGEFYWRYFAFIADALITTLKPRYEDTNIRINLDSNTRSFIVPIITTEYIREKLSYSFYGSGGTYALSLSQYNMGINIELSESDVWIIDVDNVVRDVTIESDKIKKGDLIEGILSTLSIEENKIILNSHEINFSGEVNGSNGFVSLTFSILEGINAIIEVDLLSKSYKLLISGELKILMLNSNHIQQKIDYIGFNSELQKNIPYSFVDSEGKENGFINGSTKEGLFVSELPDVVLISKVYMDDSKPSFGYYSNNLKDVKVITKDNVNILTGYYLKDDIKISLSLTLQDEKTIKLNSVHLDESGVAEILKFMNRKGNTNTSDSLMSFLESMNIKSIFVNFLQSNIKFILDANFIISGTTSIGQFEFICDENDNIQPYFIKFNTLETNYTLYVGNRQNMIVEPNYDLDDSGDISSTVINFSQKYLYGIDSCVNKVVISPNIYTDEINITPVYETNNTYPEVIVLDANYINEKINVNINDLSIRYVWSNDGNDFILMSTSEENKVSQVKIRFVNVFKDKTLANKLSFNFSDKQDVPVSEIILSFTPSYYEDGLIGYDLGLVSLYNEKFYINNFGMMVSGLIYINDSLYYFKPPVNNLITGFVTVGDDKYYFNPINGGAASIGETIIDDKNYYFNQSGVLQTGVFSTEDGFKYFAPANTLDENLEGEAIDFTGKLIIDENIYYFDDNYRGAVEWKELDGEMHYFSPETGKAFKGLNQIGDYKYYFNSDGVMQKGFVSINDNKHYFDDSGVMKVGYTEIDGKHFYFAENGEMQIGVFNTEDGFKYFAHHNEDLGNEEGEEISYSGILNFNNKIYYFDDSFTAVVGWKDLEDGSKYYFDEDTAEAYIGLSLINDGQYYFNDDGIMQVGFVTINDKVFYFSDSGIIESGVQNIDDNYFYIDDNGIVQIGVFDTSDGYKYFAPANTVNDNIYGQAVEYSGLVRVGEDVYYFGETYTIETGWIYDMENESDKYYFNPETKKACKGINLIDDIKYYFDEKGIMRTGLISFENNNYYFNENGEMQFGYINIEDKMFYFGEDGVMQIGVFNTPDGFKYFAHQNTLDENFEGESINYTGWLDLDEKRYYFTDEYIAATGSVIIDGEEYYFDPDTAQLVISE
PrPC TRFRET cf: confirmation of inhibitors of cell surface human prion protein | 1,500 tested, 65% active | AID 743200 | shares compounds with PrPC surface inh | cell surface PrPC level, TR-FRET | inhibition, % at 13.8 µM; in the data active = inhibition above about 25%
LD9 cytotox: counter-screen for PrPc inhibitors: cytotoxicity in LD9 cells. luminescence viability. shares compounds with PrPC surface inh. inhibition, % at 13.8 µM. 1,500 tested, 29% active; in the data active = inhibition above about 9.5%
* marks the source's active call; other numbers are inactive results; · = no result shown. This is a sample that favours compounds with a hit; in the whole collection about 0.82% have one here.

SMILES	VHR inh abs	PrPC surface inh	TcdB inh	PrPC TRFRET cf	LD9 cytotox
Cc1nn(Cc2ccccc2)c2sc(C(=O)NCc3cccnc3)cc12	15	24*	·	14	-1
CCOc1ccc(N(CC(=O)NCc2ccc3c(c2)OCO3)C(=O)c2csnn2)cc1	39	-5	2	·	·
CO[C@H]1CC[C@H]2CCN(C)C(=O)[C@H](C)[C@@H](OC)CN(C)C(=O)c3cc(C#N)ccc3OC[C@H]1O2	·	·	-1	·	·
O=C(CSc1nnc(CNC(=O)c2ccco2)o1)Nc1ccccc1	20	-3	1	·	·
c1ccc(-c2nnc(-c3ccccn3)nc2NC2CCCCC2)cc1	19	38*	2	33*	45*
O=C(Nc1ccc(N2CCOCC2)cc1N1CCOCC1)c1ccc(Cl)cc1	27	1	-1	·	·
CCOC(=O)c1nnn(-c2nonc2N)c1-c1cccc2ccccc12	-6	-6	·	·	·
COc1ccc(C(=O)C[n+]2cc(Br)cc3ccccc32)cc1[N+](=O)[O-]	7	27*	-1	9	-1
Cc1ccsc1C(=O)C1CCCN(Cc2cnc(N3CCOCC3)s2)C1 (configuration not stated)	32	-1	1	·	·
Cc1cc(C)c(S(=O)(=O)Nc2cccc(S(=O)(=O)N3CCOCC3)c2)c(C)c1	-28	27*	-3	18	-10
Cc1ccc(S(=O)(=O)N[C@@H]2CC[C@@H](CC(=O)NCc3ccc(Cl)c(Cl)c3)O[C@H]2CO)cc1	·	·	1	·	·
O=c1oc2cc(O)ccc2c2ccccc12	10	28*	·	33*	0
C[C@@H]1CN([C@@H](C)CO)C(=O)c2cccc(NC(=O)CCCCCC(=O)Nc3ccccc3N)c2O[C@@H]1CN(C)S(=O)(=O)c1ccc(Cl)cc1	·	·	-6	·	·
N=C1C(c2nc3ccccc3s2)=C(O)CN1NC(=O)c1ccccc1[N+](=O)[O-]	6	2	0	·	·
O=C(CSc1nncc2ccccc12)Nc1ccc(F)cc1	30	37*	0	48*	-5
C[C@H](CO)N1C[C@H](C)[C@@H](CN(C)C(=O)Nc2ccc3c(c2)OCO3)Oc2ccc(NC(=O)CCN3CCOCC3)cc2CC1=O	·	·	-2	·	·
OC[C@@H]1CN(Cc2ccc(F)cc2)C[C@H](n2cnc3c(NC4CC4)ncnc32)O1	·	-3	2	·	·
CCS(=O)(=O)N1CCC2(CC1)CN(Cc1ccccc1)[C@@H](CO)c1c2c2ccc(OC)cc2n1C	·	·	-1	·	·
N#Cc1c(N)n[nH]c1-c1cc2c([nH]1)CCCC2	18	-4	·	·	·
C[C@@H]1CN([C@H](C)CO)S(=O)(=O)c2ccc(-c3ccncc3)cc2O[C@H]1CN(C)Cc1ccc(Oc2ccccc2)cc1	·	·	-12	·	·
CN1c2ccc(-c3ccc(C#N)cc3)cc2[C@@H]2[C@@H](CCN2C(=O)CC2CC2)[C@H]1CO	·	·	0	·	·
CCCC(=O)Nc1ccc2c(c1)C(=O)N(C)C[C@H](OC)[C@H](C)CN(C)[C@@H](C)CO2	·	·	0	·	·
O=C(CCn1cnc2ccccc21)N/N=C/c1ccccc1O	5	-4	-9	·	·
O=C(Nc1ccccc1F)N[C@H]1CC[C@H](CCNC(=O)C2CCC2)O[C@H]1CO	·	·	0	·	·
O=C(CNS(=O)(=O)c1ccccc1)N/N=C\c1ccc(Cl)cc1	21	-5	·	·	·
SMILES	VHR inh abs	PrPC surface inh	TcdB inh	PrPC TRFRET cf	LD9 cytotox
COc1ccc2[nH]c(C(=O)Nc3ccc(C)c(F)c3)cc2c1	-1	39*	0	99*	5
COc1ccc(NC(=O)Nc2ccc3c(c2)C(=O)N([C@@H](C)CO)C[C@@H](C)[C@@H](CN(C)S(=O)(=O)c2ccc(C)cc2)OCCCC[C@@H](C)O3)cc1	·	·	0	·	·
CCOc1ccccc1-c1n[nH]c(=S)o1	19	27*	1	25*	-7
O=C(C[C@@H]1CC[C@@H]2NC[C@@H](O)COC[C@H]2O1)NCCN1CCCC1	·	·	-16	·	·
Cc1[nH]n(-c2ccccc2)c(=O)c1/C=N/NC(=O)C(C)C	28	29*	-7	43*	5
COCC#Cc1cnc2c(c1)C(=O)N([C@H](C)CO)C[C@@H](C)[C@@H](CN(C)S(=O)(=O)c1cn(C)cn1)O2	·	·	-1	·	·
CSc1ncccc1C(=O)Nc1nc(C(C)(C)C)cs1	20	27*	-5	27*	-5
O=C(NC[C@@H]1CC[C@@H]2[C@@H](CN2Cc2nccs2)O1)C1CCC1	·	·	0	·	·
CCC(NC(=O)Nc1nnc(C(F)(F)F)s1)(C(F)(F)F)C(F)(F)F	-1	58*	·	74*	54*
